# Data reported in the supplement of paper PMC8728848.
# The entries come from a sample that favours the strongest signals as a whole.
# B1: SSR2 (Sclerotium rolfsii) (protein)
# chain: MVYKITVRVYQTNPDAFFHPVEKTVWKYANGGTWSITDDQHVLTMGGSGTSGTLRFHADNGESFTATFGVHNYKRWCDIVTNLAADETGMVINQQYYSQKNREEARERQLSNYQVKNAKGRNFQIVYTEAEGNDLHANLIIG
# Key:
# Test in all cases: glycan array binding signal (z-score within array); higher = stronger binding
# Settings in all cases: glycan notation: IUPAC condensed, linker removed
# GlcA(b1-3)Gal = target: GlcA(b1-3)Gal
# Procedure, shortened: (§1)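 Glycan array data came from 3228 arrays in the Consortium for Functional Glycomics database, and only arrays with an available protein sequence were kept. Glycan names were put into IUPAC-condensed notation, and columns mapping to the same glycan were averaged. The binding signal is a within-array Z-score, averaged across arrays of one protein sequence run at different concentrations or buffers and across linkers. A negative Z-score can be read as non-binding.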
# [1] = target: GlcNAc(a1-3)Gal(b1-4)GlcNAc
# Procedure, shortened: as §1
# [2] = target: GlcNAc(a1-4)Gal(b1-4)GlcNAc(b1-3)Gal(b1-4)GlcNAc(b1-3)Gal(b1-4)GlcNAc
# Procedure, shortened: as §1
# [3] = target: GlcNAc(a1-6)Gal(b1-4)GlcNAc
# Procedure, shortened: as §1
# [4] = target: GlcNAc(b1-2)Man(a1-3)[GlcNAc(b1-2)Man(a1-6)]Man(b1-4)GlcNAc(b1-4)GlcNAc
# Procedure, shortened: as §1
# [5] = target: GlcNAc(b1-2)Man(a1-3)[GlcNAc(b1-4)][GlcNAc(b1-2)Man(a1-6)]Man(b1-4)GlcNAc(b1-4)[Fuc(a1-6)]GlcNAc
# Procedure, shortened: as §1
# [6] = target: GlcNAc(b1-2)[GlcNAc(b1-6)]Man(a1-6)[GlcNAc(b1-2)Man(a1-3)]Man(b1-4)GlcNAc(b1-4)GlcNAc
# Procedure, shortened: as §1
# [7] = target: GlcNAc(b1-2)[GlcNAc(b1-6)]Man(a1-6)[GlcNAc(b1-2)Man(a1-3)]Man(b1-4)GlcNAc(b1-4)[Fuc(a1-6)]GlcNAc
# Procedure, shortened: as §1
# [8] = target: GlcNAc(b1-3)Gal(b1-3)GalNAc
# Procedure, shortened: as §1
# [9] = target: GlcNAc(b1-3)Gal(b1-4)GlcNAc(b1-3)Gal(b1-4)GlcNAc
# Procedure, shortened: as §1
# [10] = target: GlcNAc(b1-3)Gal(b1-4)GlcNAc(b1-3)Gal(b1-4)GlcNAc(b1-3)Gal(b1-4)GlcNAc(b1-3)Gal(b1-4)GlcNAc(b1-2)[GlcNAc(b1-3)Gal(b1-4)GlcNAc(b1-3)Gal(b1-4)GlcNAc(b1-3)Gal(b1-4)GlcNAc(b1-3)Gal(b1-4)GlcNAc(b1-6)]Man(a1-6)[GlcNAc(b1-3)Gal(b1-4)GlcNAc(b1-3)Gal(b1-4)GlcNAc(b1-3)Gal(b1-4)GlcNAc(b1-3)Gal(b1-4)GlcNAc(b1-2)Man(a1-3)]Man(b1-4)GlcNAc(b1-4)[Fuc(a1-6)]GlcNAc
# Procedure, shortened: as §1
# [11] = target: GlcNAc(b1-3)Gal(b1-4)GlcNAc(b1-3)[GlcNAc(b1-3)Gal(b1-4)GlcNAc(b1-3)]GalNAc
# Procedure, shortened: as §1
# [12] = target: GlcNAc(b1-3)Gal(b1-4)GlcNAc(b1-6)[GlcNAc(b1-3)Gal(b1-3)]GalNAc
# Procedure, shortened: as §1
# GlcNAc(b1-3)Man = target: GlcNAc(b1-3)Man
# Procedure, shortened: as §1
# [13] = target: Man(a1-2)Man(a1-3)[Man(a1-6)]Man(a1-6)[Man(a1-2)Man(a1-3)]Man(b1-4)GlcNAc(b1-4)GlcNAc
# Procedure, shortened: as §1
# [14] = target: Man(a1-2)Man(a1-6)[Man(a1-3)]Man(a1-6)[Man(a1-2)Man(a1-2)Man(a1-3)]Man
# Procedure, shortened: as §1
# [15] = target: Man(a1-3)[Man(a1-6)]Man(a1-6)[Man(a1-2)Man(a1-3)]Man(b1-4)GlcNAc(b1-4)GlcNAc
# Procedure, shortened: as §1
# [16] = target: Neu5Ac(a2-3)Gal(b1-3)GalNAc(b1-4)[Neu5Ac(a2-3)]Gal(b1-4)Glc
# Procedure, shortened: as §1
# [17] = target: Neu5Ac(a2-3)Gal(b1-3)[Neu5Ac(a2-6)]GlcNAc(b1-3)[Fuc(a1-3)[Gal(b1-4)]GlcNAc(b1-6)]Gal(b1-4)Glc
# Procedure, shortened: as §1
# [18] = target: Neu5Ac(a2-3)Gal(b1-4)GlcNAc(b1-2)Man(a1-3)[GlcNAc(b1-4)][Neu5Ac(a2-3)Gal(b1-4)GlcNAc(b1-2)Man(a1-6)]Man(b1-4)GlcNAc(b1-4)GlcNAc
# Procedure, shortened: as §1
# [19] = target: Neu5Ac(a2-3)Gal(b1-4)GlcNAc(b1-3)Gal(b1-4)GlcNAc(b1-3)[Neu5Ac(a2-3)Gal(b1-4)GlcNAc(b1-3)Gal(b1-4)GlcNAc(b1-6)]GalNAc
# Procedure, shortened: as §1
# [20] = target: Neu5Ac(a2-3)Gal(b1-4)GlcNAc(b1-3)Gal(b1-4)GlcNAc(b1-6)[Gal(b1-3)]GalNAc
# Procedure, shortened: as §1
# [21] = target: Neu5Ac(a2-3)GalNAc(b1-4)GlcNAc
# Procedure, shortened: as §1
# [22] = target: Neu5Ac(a2-6)Gal(b1-4)GlcNAc(b1-2)Man(a1-3)Man(b1-4)GlcNAc(b1-4)GlcNAc
# Procedure, shortened: as §1
# [23] = target: Neu5Ac(a2-6)Gal(b1-4)GlcNAc(b1-3)Gal(b1-3)GlcNAc
# Procedure, shortened: as §1
# [24] = target: Neu5Ac(a2-8)Neu5Ac(a2-3)Gal(b1-3)GalNAc(b1-4)[Neu5Ac(a2-3)]Gal(b1-4)Glc
# Procedure, shortened: as §1
# [25] = target: Neu5Ac9Ac(a2-6)Gal(b1-4)GlcNAc
# Procedure, shortened: as §1
# [26] = target: Neu5Gc(a2-3)Gal(b1-4)[Fuc(a1-3)]GlcNAc
# Procedure, shortened: as §1
# [27] = target: Neu5Gc(a2-8)Neu5Gc(a2-6)Gal(b1-4)GlcNAc
# Procedure, shortened: as §1
binder,measurement,setting,value
B1,glycan array binding signal (z-score),GlcA(b1-3)Gal,-0.282
same,glycan array binding signal (z-score),[1],3.71
same,glycan array binding signal (z-score),[2],6.99
same,glycan array binding signal (z-score),[3],0.528
same,glycan array binding signal (z-score),[4],6.77
same,glycan array binding signal (z-score),[5],2.85
same,glycan array binding signal (z-score),[6],4.32
same,glycan array binding signal (z-score),[7],4.49
same,glycan array binding signal (z-score),[8],3.63
same,glycan array binding signal (z-score),[9],0.873
same,glycan array binding signal (z-score),[10],1.3
same,glycan array binding signal (z-score),[11],0.552
same,glycan array binding signal (z-score),[12],1.62
same,glycan array binding signal (z-score),GlcNAc(b1-3)Man,-0.149
same,glycan array binding signal (z-score),[13],-0.276
same,glycan array binding signal (z-score),[14],-0.303
same,glycan array binding signal (z-score),[15],-0.244
same,glycan array binding signal (z-score),[16],-0.28
same,glycan array binding signal (z-score),[17],-0.288
same,glycan array binding signal (z-score),[18],-0.284
same,glycan array binding signal (z-score),[19],-0.267
same,glycan array binding signal (z-score),[20],0.625
same,glycan array binding signal (z-score),[21],-0.279
same,glycan array binding signal (z-score),[22],-0.286
same,glycan array binding signal (z-score),[23],-0.286
same,glycan array binding signal (z-score),[24],-0.271
same,glycan array binding signal (z-score),[25],-0.291
same,glycan array binding signal (z-score),[26],-0.284
same,glycan array binding signal (z-score),[27],-0.286
